Results: PubChem BioAssay (EPA / NIEHS)
Some structures have more than one record in an assay (separate samples or runs), and their calls can disagree. Activity calls are given as the source filed them. How the source made its calls: active means hit-call score of the fitted dose curve at least 0.9, where 1 is the maximum; inactive means score below 0.9.

Tests used:
[1] = ATG_GLI_CIS: Attagene CIS-FACTORIAL HepG2 Assay for human Zinc Finger Protein GLI1 (AID 2282945); settings: HepG2, Attagene cis-factorial reporter mRNA, GLI element; actives raise or lower the signal
In short: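 Transiently transfected HepG2 cells report endogenous transcription factor activity via cis-element-driven reporter units. After 24 h compound exposure, reporter mRNA was measured by RT-PCR with capillary electrophoresis; bidirectional fitting against DMSO baseline.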

[2] = ATG_GRE_CIS: Attagene CIS-FACTORIAL HepG2 Assay for human Glucocorticoid Response Elements (GRE) (AID 2282947); settings: HepG2 GRE cis-reporter, Attagene multiplex mRNA; actives raise or lower the signal
In short: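 Read-out: fluorescent reporter-transcript fragments separated by capillary electrophoresis after RT-PCR. Transiently transfected HepG2 cells carrying cis-element-driven reporter units were dosed for 24 h; gain or loss of signal fitted against DMSO control.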

[3] = ATG_ISRE_CIS: Attagene CIS-FACTORIAL HepG2 Assay for human Interferon Regulatory Factor 1 (IRF1) binding to an Interferon-Stimulated Response Element (ISRE) (AID 2282948); settings: HepG2 ISRE cis-reporter (Attagene), mRNA transcription readout; actives raise or lower the signal
In short: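 Signal reflects induction or loss of ISRE-linked reporter mRNA in transiently transfected HepG2 cells after a 24 h treatment, detected by fluorescent RT-PCR fragments on capillary electrophoresis and normalised to DMSO.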

[4] = ATG_M_32_CIS: Attagene CIS-FACTORIAL HepG2 Assay for M32 Transcription Factor (Internal Marker) (AID 2282949); settings: HepG2 Attagene cis-factorial M32 reporter, mRNA; actives raise or lower the signal;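 further: background control marker of the multiplexed CIS panel rather than a real target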
In short: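 Using DMSO as baseline, bidirectional curve fits were applied to reporter mRNA signals. These came from transiently transfected HepG2 cells exposed for 24 h, with RNA analysed by RT-PCR, FAM primer extension, HpaI digestion and CE.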

[5] = ATG_M_06_CIS: Attagene CIS-FACTORIAL HepG2 Assay for M06 Transcription Factor (Internal Marker) (AID 2282950); settings: HepG2 Attagene CIS-FACTORIAL M06 internal marker reporter; actives raise or lower the signal
In short: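 Terse: HepG2, transient MRTU transfection (FuGene 6), 24 h dosing; total RNA, oligo(dT) RT, PCR, FAM label, HpaI cut, capillary electrophoresis; bidirectional fit vs DMSO baseline; background-control endpoint.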

[6] = biological target: Hypoxia-inducible factor 1-alpha (Homo sapiens) (UniProt Q16665); assay: ATG_HIF1a_CIS: Attagene CIS-FACTORIAL HepG2 Assay for human Hypoxia Inducible Factor 1 (HIF1A) (AID 2282951); settings: HepG2 Attagene cis-factorial HIF1a reporter transcription; actives raise or lower the signal
Sequence of Hypoxia-inducible factor 1-alpha (Homo sapiens) (Q16665 whole entry, looked up, the tested form may be a part): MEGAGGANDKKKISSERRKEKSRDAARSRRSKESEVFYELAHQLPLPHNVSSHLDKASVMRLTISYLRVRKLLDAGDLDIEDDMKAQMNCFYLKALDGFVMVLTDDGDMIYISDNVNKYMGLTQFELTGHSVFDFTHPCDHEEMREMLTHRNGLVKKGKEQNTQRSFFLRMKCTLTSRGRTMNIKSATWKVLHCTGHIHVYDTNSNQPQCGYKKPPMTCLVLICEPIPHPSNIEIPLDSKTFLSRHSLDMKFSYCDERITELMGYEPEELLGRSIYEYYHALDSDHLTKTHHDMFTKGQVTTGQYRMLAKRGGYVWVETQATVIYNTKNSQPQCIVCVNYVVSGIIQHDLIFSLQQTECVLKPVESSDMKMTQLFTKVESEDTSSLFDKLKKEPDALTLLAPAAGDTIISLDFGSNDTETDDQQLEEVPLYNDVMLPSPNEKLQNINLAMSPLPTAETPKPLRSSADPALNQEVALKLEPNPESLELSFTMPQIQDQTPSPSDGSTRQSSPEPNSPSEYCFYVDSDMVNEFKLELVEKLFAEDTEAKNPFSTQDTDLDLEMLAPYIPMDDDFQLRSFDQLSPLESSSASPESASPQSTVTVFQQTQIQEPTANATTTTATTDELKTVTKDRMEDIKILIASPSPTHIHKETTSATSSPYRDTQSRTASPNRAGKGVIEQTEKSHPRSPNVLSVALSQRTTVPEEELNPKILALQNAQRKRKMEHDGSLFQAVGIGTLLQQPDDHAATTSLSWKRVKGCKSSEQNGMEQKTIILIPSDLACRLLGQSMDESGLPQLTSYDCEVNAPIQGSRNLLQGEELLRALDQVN
In short: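 Transient MRTU transfection of human HepG2 liver cells, 24 h compound treatment, then total RNA isolation, oligo(dT) reverse transcription, PCR amplification, fluorescent labelling and capillary electrophoresis of reporter fragments. Gain or loss relative to DMSO.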

[7] = biological target: Hepatocyte nuclear factor 6 (Homo sapiens) (UniProt Q9UBC0); assay: ATG_HNF6_CIS: Attagene CIS-FACTORIAL HepG2 Assay for human Hepatocyte Nuclear Factor 6 (HNF6) (AID 2282952); settings: HepG2 Attagene cis-factorial HNF6 reporter transcription; actives raise or lower the signal
Sequence of Hepatocyte nuclear factor 6 (Homo sapiens) (Q9UBC0 whole entry, looked up): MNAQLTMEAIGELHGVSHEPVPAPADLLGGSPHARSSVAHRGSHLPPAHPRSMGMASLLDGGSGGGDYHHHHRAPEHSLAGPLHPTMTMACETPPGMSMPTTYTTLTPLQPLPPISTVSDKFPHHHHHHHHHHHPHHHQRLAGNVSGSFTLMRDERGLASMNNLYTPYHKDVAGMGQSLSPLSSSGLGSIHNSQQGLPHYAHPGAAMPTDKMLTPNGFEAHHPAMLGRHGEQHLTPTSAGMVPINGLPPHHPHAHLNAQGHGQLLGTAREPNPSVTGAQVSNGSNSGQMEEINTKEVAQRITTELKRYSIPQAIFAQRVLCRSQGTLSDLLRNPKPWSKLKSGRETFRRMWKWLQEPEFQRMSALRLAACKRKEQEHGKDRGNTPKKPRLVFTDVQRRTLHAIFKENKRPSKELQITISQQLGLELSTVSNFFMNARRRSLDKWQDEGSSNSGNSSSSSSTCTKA
In short: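 Endogenous transcription factor activity in human HepG2 liver cells was captured through cis-regulated reporter constructs. After 24 h treatment, reporter mRNA was measured by RT-PCR with capillary electrophoresis, and activity was fitted in both directions relative to DMSO.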

[8] = biological target: Heat shock factor protein 1 (Homo sapiens) (UniProt Q00613); assay: ATG_HSE_CIS: Attagene CIS-FACTORIAL HepG2 Assay for human Heat Shock Transcription Factor 1 (HSE) (AID 2282953); settings: HepG2 HSE cis-reporter, Attagene RNA transcription; actives raise or lower the signal
Sequence of Heat shock factor protein 1 (Homo sapiens) (Q00613 whole entry, looked up, the tested form may be a part): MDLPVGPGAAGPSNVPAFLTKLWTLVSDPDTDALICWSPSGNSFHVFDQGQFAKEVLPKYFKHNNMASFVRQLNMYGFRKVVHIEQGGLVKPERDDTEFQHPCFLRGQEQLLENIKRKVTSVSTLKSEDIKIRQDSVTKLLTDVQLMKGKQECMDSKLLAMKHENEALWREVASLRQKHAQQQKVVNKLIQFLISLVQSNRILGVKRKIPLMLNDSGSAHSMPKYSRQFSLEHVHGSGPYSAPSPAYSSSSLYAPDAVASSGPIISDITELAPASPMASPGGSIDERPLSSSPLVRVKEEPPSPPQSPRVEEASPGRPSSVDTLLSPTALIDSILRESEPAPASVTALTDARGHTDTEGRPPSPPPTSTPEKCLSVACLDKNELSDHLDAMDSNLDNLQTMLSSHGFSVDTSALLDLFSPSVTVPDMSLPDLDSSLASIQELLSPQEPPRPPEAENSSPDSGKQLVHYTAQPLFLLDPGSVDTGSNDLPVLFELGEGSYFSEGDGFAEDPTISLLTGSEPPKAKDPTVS
In short: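 Read-out: fluorescence of reporter-specific RT-PCR fragments separated by capillary electrophoresis. HepG2 carrying transfected cis-element reporter units; 24 h dosing; activity fitted in both directions relative to DMSO baseline.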

[9] = ATG_MRE_CIS: Attagene CIS-FACTORIAL HepG2 Assay for human Metal Responsive Element (MRE) (AID 2282954); settings: HepG2 MRE cis-reporter transcription, Attagene multiplex; actives raise or lower the signal
In short: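 RT-PCR/capillary electrophoresis readout of reporter mRNA, 24 h post-dosing, in HepG2 cells transfected with multiplexed cis-regulated reporter constructs. Gain or loss of signal fitted bidirectionally against DMSO baseline.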

[10] = ATG_PBREM_CIS: Attagene CIS-FACTORIAL HepG2 Assay for human Phenobarbital-responsive Enhancer Module (PBREM) (AID 2282955); settings: HepG2 PBREM cis-reporter, Attagene multiplexed transcription; actives raise or lower the signal
In short: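 Endogenous transcription factors in human liver HepG2 cells drive a PBREM cis-element reporter, whose transcript level after 24 h treatment is quantified by RT-PCR with capillary electrophoresis; activity fitted in both directions against DMSO.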

[11] = biological target: Paired box protein Pax-6 (Homo sapiens) (UniProt P26367); assay: ATG_Pax6_CIS: Attagene CIS-FACTORIAL HepG2 Assay for human Paired Box 6 (PAX6) (AID 2282956); settings: HepG2 CIS-FACTORIAL PAX6 reporter transcription, RNA readout; actives raise or lower the signal
Sequence of Paired box protein Pax-6 (Homo sapiens) (P26367 whole entry, looked up): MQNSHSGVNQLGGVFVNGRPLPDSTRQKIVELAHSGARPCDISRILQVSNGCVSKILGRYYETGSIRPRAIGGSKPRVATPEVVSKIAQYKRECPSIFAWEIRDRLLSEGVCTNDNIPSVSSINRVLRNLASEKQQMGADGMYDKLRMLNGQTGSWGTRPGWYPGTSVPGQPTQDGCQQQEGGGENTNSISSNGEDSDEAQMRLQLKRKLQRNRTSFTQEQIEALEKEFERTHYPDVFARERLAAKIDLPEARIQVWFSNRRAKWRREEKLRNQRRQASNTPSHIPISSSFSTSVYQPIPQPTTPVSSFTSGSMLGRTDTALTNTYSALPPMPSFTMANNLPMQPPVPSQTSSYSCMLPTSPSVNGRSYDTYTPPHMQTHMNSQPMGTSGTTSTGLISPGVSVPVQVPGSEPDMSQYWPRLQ
In short: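 Values derive from bidirectional curve fitting of reporter mRNA signal relative to DMSO. HepG2 cells bearing transfected cis-regulated MRTUs were exposed for 24 h; transcripts were read by RT-PCR and capillary electrophoresis.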

[12] = ATG_PXRE_CIS: Attagene CIS-FACTORIAL HepG2 Assay for human Pregnane X Receptor Element (PXRE) (AID 2282957); settings: HepG2 Attagene CIS-FACTORIAL PXRE reporter, mRNA; actives raise or lower the signal
In short: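 Endogenous transcription factor activity in HepG2 was gauged through induction of reporter mRNA driven by a cis-regulating promoter element, sampled 24 h post-treatment. Activity was fitted in both directions against DMSO negative control.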

[13] = ATG_RORE_CIS: Attagene CIS-FACTORIAL HepG2 Assay for human RAR-related Orphan Receptor Element (RORE) (AID 2282959); settings: HepG2 Attagene cis-factorial RORE reporter, mRNA; actives raise or lower the signal
In short: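 Transient MRTU transfection of human HepG2 liver cells (FuGene 6); 24 h compound exposure; TriZol RNA, oligo(dT) RT, PCR, FAM labeling, HpaI cut, CE fragment analysis. DMSO = negative control/baseline.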

[14] = ATG_Sox_CIS: Attagene CIS-FACTORIAL HepG2 Assay for human SRY-box transcription factor (SOX) (AID 2282960); settings: HepG2 Attagene cis-factorial SOX reporter, mRNA; actives raise or lower the signal
In short: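 Endogenous factor activity in human liver HepG2 cells carrying transfected cis-regulated reporter units. RNA taken 24 h post-dose, reverse-transcribed, PCR-amplified and sized by capillary electrophoresis. Gain or loss of signal fitted relative to DMSO.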

[15] = biological target: Transcription factor Sp1 (Homo sapiens) (UniProt P08047); assay: ATG_Sp1_CIS: Attagene CIS-FACTORIAL HepG2 Assay for human Specificity Protein 1 (Sp1) (AID 2282961); settings: HepG2 Sp1 cis-reporter transcription, actives raise or lower the signal
Sequence of Transcription factor Sp1 (Homo sapiens) (P08047 whole entry, looked up): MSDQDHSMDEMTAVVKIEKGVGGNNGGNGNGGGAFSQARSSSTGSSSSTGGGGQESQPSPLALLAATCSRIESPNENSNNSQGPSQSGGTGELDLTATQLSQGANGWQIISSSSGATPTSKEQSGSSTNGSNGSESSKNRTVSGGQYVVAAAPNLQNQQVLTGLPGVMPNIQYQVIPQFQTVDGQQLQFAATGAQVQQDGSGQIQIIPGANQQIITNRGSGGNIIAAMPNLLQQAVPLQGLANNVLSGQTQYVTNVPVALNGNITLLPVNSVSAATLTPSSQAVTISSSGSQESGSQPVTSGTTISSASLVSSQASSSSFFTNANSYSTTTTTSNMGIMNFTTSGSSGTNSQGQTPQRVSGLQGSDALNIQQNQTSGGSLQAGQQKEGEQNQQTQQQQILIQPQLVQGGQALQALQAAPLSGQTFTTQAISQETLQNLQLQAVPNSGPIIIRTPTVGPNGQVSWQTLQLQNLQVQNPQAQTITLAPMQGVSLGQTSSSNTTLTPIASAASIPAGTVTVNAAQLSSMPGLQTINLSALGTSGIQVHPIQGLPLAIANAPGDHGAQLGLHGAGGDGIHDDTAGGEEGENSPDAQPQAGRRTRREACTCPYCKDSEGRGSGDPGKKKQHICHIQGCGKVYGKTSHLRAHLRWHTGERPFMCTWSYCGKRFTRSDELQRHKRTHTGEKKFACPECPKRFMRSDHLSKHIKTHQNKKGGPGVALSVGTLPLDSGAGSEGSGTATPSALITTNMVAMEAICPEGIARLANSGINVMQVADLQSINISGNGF
In short: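 Transient MRTU-transfected HepG2, 24 h compound exposure. Total RNA → oligo(dT) RT → PCR of reporter → 6-FAM primer extension → HpaI digest → CE. Endpoint fitted both directions vs DMSO.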

[16] = ATG_SREBP_CIS: Attagene CIS-FACTORIAL HepG2 Assay for human Sterol Regulatory Element Binding (SREBP) (AID 2282962); settings: HepG2 Attagene cis-factorial SREBP reporter, mRNA; actives raise or lower the signal
In short: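 Values derive from bidirectional curve fitting with DMSO as baseline. The underlying measurement is reporter mRNA from cis-element-regulated units in transiently transfected HepG2, quantified by RT-PCR and capillary electrophoresis after 24 h exposure.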

[17] = biological target: Signal transducer and activator of transcription 3 (Homo sapiens) (UniProt P40763); assay: ATG_STAT3_CIS: Attagene CIS-FACTORIAL HepG2 Assay for human Signal Transducer and Activator of Transcription 3 (STAT3) (AID 2282963); settings: HepG2, Attagene cis-factorial STAT3 reporter transcription; actives raise or lower the signal
Sequence of Signal transducer and activator of transcription 3 (Homo sapiens) (P40763 whole entry, looked up, the tested form may be a part): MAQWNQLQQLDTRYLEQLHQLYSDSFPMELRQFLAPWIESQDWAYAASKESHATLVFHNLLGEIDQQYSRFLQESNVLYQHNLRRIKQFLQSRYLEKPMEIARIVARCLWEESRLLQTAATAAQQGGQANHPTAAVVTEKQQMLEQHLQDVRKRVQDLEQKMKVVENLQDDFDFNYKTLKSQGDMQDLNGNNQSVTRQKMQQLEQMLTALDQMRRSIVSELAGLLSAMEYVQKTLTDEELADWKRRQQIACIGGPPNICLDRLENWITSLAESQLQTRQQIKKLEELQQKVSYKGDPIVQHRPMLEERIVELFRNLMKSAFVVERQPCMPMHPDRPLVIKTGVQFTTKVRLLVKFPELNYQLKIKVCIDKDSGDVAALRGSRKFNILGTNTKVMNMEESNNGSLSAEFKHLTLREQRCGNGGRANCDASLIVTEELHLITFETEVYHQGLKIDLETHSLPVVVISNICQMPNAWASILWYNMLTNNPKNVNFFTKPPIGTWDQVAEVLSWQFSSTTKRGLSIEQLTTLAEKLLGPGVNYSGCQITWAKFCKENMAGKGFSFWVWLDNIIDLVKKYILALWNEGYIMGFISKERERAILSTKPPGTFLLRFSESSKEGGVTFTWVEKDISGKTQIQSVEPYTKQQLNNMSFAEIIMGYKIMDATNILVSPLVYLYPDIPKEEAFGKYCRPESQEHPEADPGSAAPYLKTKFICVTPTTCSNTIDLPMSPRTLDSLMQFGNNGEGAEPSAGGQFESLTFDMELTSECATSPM
In short: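 Readout: fluorescent reporter mRNA fragments resolved by capillary electrophoresis. Setup: HepG2 transfected with MRTUs reporting endogenous transcription-factor activity, dosed 24 h. Gain or loss of signal fitted bidirectionally against DMSO control.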

[18] = ATG_TA_CIS: Attagene CIS-FACTORIAL HepG2 Assay for human TA Basal Promoter (AID 2282964); settings: HepG2 Attagene CIS-factorial TA basal promoter reporter; actives raise or lower the signal
In short: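 Transfected HepG2, 24 h compound exposure; RNA → RT-PCR → FAM primer extension → HpaI cut → CE fluorescence. Gain/loss-of-signal fitted against DMSO negative control. Background-control readout.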

[19] = biological target: Bile acid receptor (Homo sapiens) (UniProt Q96RI1); assay: ATG_IR1_CIS: Attagene CIS-FACTORIAL HepG2 Assay for human Nuclear Receptor Subfamily 1 Group H Member 4 (NR1H4), IR1 submotif (AID 2282946); settings: IR1 reporter transcription, actives raise or lower the signal
Sequence of Bile acid receptor (Homo sapiens) (Q96RI1 whole entry, looked up): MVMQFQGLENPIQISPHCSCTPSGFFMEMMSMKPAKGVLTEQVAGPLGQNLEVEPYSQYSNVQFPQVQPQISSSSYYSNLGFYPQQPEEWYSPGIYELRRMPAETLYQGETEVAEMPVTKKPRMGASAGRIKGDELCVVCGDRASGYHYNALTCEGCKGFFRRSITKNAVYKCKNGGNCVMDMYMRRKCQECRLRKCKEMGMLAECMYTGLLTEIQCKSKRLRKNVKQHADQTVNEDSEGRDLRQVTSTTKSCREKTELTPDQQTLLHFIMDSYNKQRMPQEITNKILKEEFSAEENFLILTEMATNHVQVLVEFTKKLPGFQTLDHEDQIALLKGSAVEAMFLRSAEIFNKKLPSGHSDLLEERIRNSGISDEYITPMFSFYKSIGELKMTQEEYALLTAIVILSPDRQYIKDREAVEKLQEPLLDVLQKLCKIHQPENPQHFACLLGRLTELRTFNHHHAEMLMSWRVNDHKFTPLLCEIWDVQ
In short: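 Fluorescence of capillary-separated, HpaI-digested RT-PCR reporter products gave IR1-element mRNA induction in HepG2 cells 24 h after dosing. Endogenous transcription factors drove the cis-regulated reporters; activity was fitted bidirectionally against DMSO.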

[20] = ATG_PPRE_CIS: Attagene CIS-FACTORIAL HepG2 Assay for human Peroxisome Proliferator-activated Response Element (PPRE) (AID 2282958); settings: HepG2 PPRE cis-element reporter, Attagene transcription factor profiling; actives raise or lower the signal
In short: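 HepG2, transient MRTU transfection (cis promoter elements, endogenous TFs). 24 h dosing. RNA → oligo(dT) RT → PCR → 6-FAM primer extension → HpaI digest → CE. Bidirectional fit vs DMSO.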

Measured: AC50

OCc1ccccc1
not listed: [19] | [20]
inactive: all other assays above

COCc1nnc(-c2ccc[n+]([O-])c2)n1-c1c(Cl)c(Cl)cc2[nH]c(=O)c(=O)[nH]c12
not listed: [2] | [10] | [20]
inactive: all other assays above

O=C(O)c1ccc2c(c1)nc(C(=O)NC1CCN(C3CC3)CC1)n2Cc1cc(-c2ccc(Cl)s2)on1
active: [20] 0.149 µM
not listed: [2]
inactive: all other assays above

OC(Cn1cncn1)(Cn1cncn1)c1ccc(F)cc1F
not listed: [10] | [19]
inactive: all other assays above

CCCCCCCCN(C)C
not listed: [8] | [10] | [19] | [20]
inactive: all other assays above

CCCC(CCC)C(=O)O
not listed: [7] | [10] | [13] | [19] | [20]
inactive: all other assays above

NC(=O)N1c2ccccc2C=Cc2ccccc21
active: [12] 34.8 µM
not listed: [2] | [19]
inactive: all other assays above

CCOC(N)=O
not listed: [2] | [10] | [19] | [20]
inactive: all other assays above

CCCCCCCC/C=C\CCCCCCCC(=O)OC[C@@H](O)[C@H]1OC[C@H](O)[C@H]1O
active: [12] 71.7 µM
not listed: [10] | [19]
inactive: all other assays above

OCCNCCO
not listed: [10] | [13] | [19] | [20]
inactive: all other assays above

CCc1ccc(O)c(C(C)(C)C)c1
active: [6] 56.3 µM | [12] 15.9 µM | [20] 42 µM
not listed: [10] | [19]
inactive: all other assays above

CCCCN1C(=O)[C@@H]([C@H](O)C2CCCCC2)NC(=O)C12CCN(Cc1ccc(Oc3ccc(C(=O)O)cc3)cc1)CC2
active: [3] 93.5 µM | [9] 75.8 µM | [12] 93.5 µM | [20] 54 µM | [18] 31.7 µM
not listed: [2] | [19]
inactive: all other assays above

O=C1CN(N=Cc2ccc([N+](=O)[O-])o2)C(=O)N1
active: [6] 27.3 µM
not listed: [7] | [19]
inactive: all other assays above

CC(C)c1nnc2ccc(-c3ocnc3-c3cc(F)ccc3F)cn12
active: [9] 100 µM | [10] 83.4 µM | [12] 26.5 µM | [15] 125 µM
not listed: [7] | [19]
inactive: all other assays above

OCC(CO)(CO)CO
not listed: [2] | [19]
inactive: all other assays above

O=C(N[C@H](CO)[C@H](O)c1ccc([N+](=O)[O-])cc1)C(Cl)Cl
inactive: [1] | [3] | [4] | [5] | [7] | [8] | [9] | [10] | [11] | [12] | [20] | [13] | [14] | [15] | [16] | [17] | [18]
active: [12] 69.7 µM [middle of 4 runs]
